Inconclusive results are not listed. Unmarked numbers belong to inactive results. Calls of active or inactive are those of the source. Calls follow the shape of the dose curve; as a rule, active = well fitted inhibition curve with a large enough effect; inconclusive = small, poorly fitted or top-dose-only effect; inactive = no such curve, though single readings can be large or run the other way.
Assay: Primary fluorescence-based thiol-reactive (MSTI) qHTS assay for identification of artifact compounds. (AID 1845221); also: nearly all actives have a fitted effect of over 65% in size;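 as to activity change, negative = thiol reactive: thiol-reactive compounds lower the probe fluorescence signal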
Details: MSTI thiol-reactivity probe, 1 h; series mostly up to 53.8 µM; activity change, negative = thiol reactive: at the top concentration
Source text: PI: Alexander Tropsha Ph.D.
UNC Eshelman School of Pharmacy
University of North Carolina, Chapel Hill, North Carolina
Hits from high-throughput screening (HTS) of chemical libraries are often false positives due to their interference with the assay detection technology. In response to this problem, we generated the largest publicly available library of chemical liabilities and developed a free webtool to predict HTS artifacts, both of which are described herein. More specifically, we generated, curated, and integrated HTS datasets for thiol reactivity, redox activity, and luciferase (firefly and nano) activity. Using these curated datasets, we developed and validated several Quantitative Structure-Interference Relationship (QSIR) models to predict nuisance behavior. […] These models were employed for virtual profiling of the National Center for Advancing Translational Science's (NCATS) in-house library, and 256 compounds for each assay were selected for the experimental validation of nuisance behavior. The BA for these external predictions ranged from 58 to 78% for compounds within the applicability domains of the models. […] The models developed in this study, along with aggregation models previously developed by our group (SCAM Detective) were implemented in "Liability Predictor," an online tool which may be used as part of chemical library design or for triaging HTS hits. Both the models and the curated datasets are publicly available at https://liability.mml.unc.edu/.
SEQUENCE No. (e.g., 1, 2, 3, etc.); […] (e.g., Cells, Incubation, Reagent, etc.); VALUE; DESCRIPTION.
1; Reagent; 4 uL; […].
2; Compounds and control; 16 nL; Kalypsis pin tool (Wako USA) equipped with a 1536-well pin head.
4; Detection; Fluorescence, ViewLux microplate reader, 525 nm excitation, 598 nm emission.
NOTES (numbers refer to Sequence numbers above)
1. Assays determining (E)-2-(4-mercaptostyryl)-1,3,3-trimethyl-3H-indol-1-ium (MSTI) reactivity were performed as previously described in the literature with modifications for the quick identification of compounds reacting with thiol. In brief, 4 uL of MSTI or positive control Acetyl-MSTI (final concentrations of 4 uM and 4 uM, respectively) in assay buffer (2% DMSO in 1X PBS pH 7.4) was dispensed into all wells of a 1536-well assay plate (solid-bottom black plate; Greiner Bio One, Monroe, NC).
2. A Wako Pin-tool (Wako Automation, Richmond, VA) was used to transfer 16 nL of compounds (consisting of 7-plates in qHTS format, final concentration range 18.3 nM to 114 uM) or control MLS001163887 (final concentration range 1.22 nM to 40 uM).
3. Plates were centrifuged (121xg, 15 seconds) and incubated for 1 hour at room temperature protected from light.
4. Samples were read for fluorescence (Ex/Em = 525(20)/598(25) nm) on a ViewLux CCD imager (PerkinElmer). Data were normalized to Acetyl-MSTI (0% activity) and MSTI (100% activity) and the resulting percent inhibition data were fitted to a 4-parameter Hill equation using NCATS in-house software.
Potency is read from the fitted curve at half-maximal effect.

Structure (SMILES)	activity change, negative = thiol reactive [%]	Potency
Cc1c(C(=O)Nc2cccc(C(F)(F)F)c2)cc(-c2ccccc2)n1CCCN1CCOCC1	190	
CC(C)[C@]12O[C@H]1[C@@H]1O[C@]13[C@]1(O[C@H]1C[C@H]1C4=C(CC[C@@]13C)C(=O)OC4)[C@@H]2O	0.472	
Cc1ccccc1-n1c(Cn2cnc3c(N)ncnc32)nc2cccc(C)c2c1=O	109	
CC(N[C@H]1C[C@H]1c1ccccc1)c1ccc2c(c1)OCCO2 (stereo not given in full)	10.5	
CCN(CC)C(=O)c1ccc(C2=CC3(CCNCC3)Oc3cccc(O)c32)cc1	11.6	
Cc1ccccc1-n1c(Cn2ncc3c(N)ncnc32)nc2cccc(C)c2c1=O	113	
O=C1C=CC[C@@H]2[C@H]3CCCN4CCC[C@@H](CN12)[C@@H]34	-8.97	
O=c1[nH]c2ccc(Cl)cc2c(N[C@@H]2CN3CCC2CC3)c1-c1nc2ccccc2[nH]1	81.1	
CC(C)(C)NC[C@H](O)c1ccc(O)cc1Cl	1.77	
CCNC(=O)CC1N=C(c2ccc(Cl)cc2)c2cc(OC)ccc2-n2c(C)nnc21 (stereo not given)		inactive
O=C(NCC1CCOCC1)c1cnc(Nc2ccc(Cl)cc2Cl)nc1C(F)(F)F	-12.1	
COC1=C[C@@H]2[C@@H]3Cc4ccc(OC)c(O)c4[C@]2(CCN3C)CC1=O	-5.33	
CCN1CCN(C(=O)Cc2ccc(Nc3ncc(F)c(Nc4ccc(C(=O)Nc5ccccc5Cl)cc4)n3)cc2)CC1	70.4	
C/C=C(/C)C(=O)O[C@H]1C(C)=C2[C@H]([C@@H]1OC(=O)CCCCCCC)[C@@](C)(OC(C)=O)C[C@H](OC(=O)CCC)[C@@]1(O)[C@H]2OC(=O)[C@@]1(C)O	5.07	
CCOC(=O)Nc1ccc(NCc2ccc(F)cc2)cc1N		1.19 µM (active)
CN1CCN(c2ccc([N+](=O)[O-])c3no[n+]([O-])c23)CC1		11.9 µM (active)
CC(=O)N(C)c1cccc(-c2ccnc3c(C(=O)c4cccs4)cnn23)c1	46.5	
CC1(N2CCC(n3c([C@@H]4CCCNC4)nc4ccccc43)CC2)CCCCCCC1	8.23	
S=C(NC1CCCCC1)N1CCC(c2cnc[nH]2)CC1	15.7	
CC(C)N(CCNC(=O)CN1CCCC1=O)C(C)C	-9.08	
CCNC(=O)C[C@@H]1N=C(c2ccc(Cl)cc2)c2cc(OC)ccc2-n2c(C)nnc21	70.3	
O=C(N[C@@H](COc1ccc2[nH]c(=O)[nH]c2c1)c1ccccc1)c1cccn(Cc2ccc(F)c(F)c2)c1=O	32.9	
O=C(N[C@H]1CN2CCC1CC2)c1ccc(Cl)cc1	-2.41	
O=C(Oc1ccc([N+](=O)[O-])cc1)N1CCC(C(O)(c2ccc3c(c2)OCO3)c2ccc3c(c2)OCO3)CC1	38.9	
Cc1[nH]nc2ccc(-c3cncc(OC[C@@H](N)Cc4c[nH]c5ccccc45)c3)cc12	94	

— PubChem BioAssay (NCATS)
